Screens as filed in PubChem BioAssay.
Caspase-7 inhib – blocks human caspase-7 allosterically or competitively; hit rate 0.02% among 75,000; AID 889; recombinant caspase-7, Ac-DEVD-AFC fluorescence rate; Potency, µM (top dose mostly 57.5 µM), for the others: at the highest dose activity change, negative = inhibition, usual class: inhibitors; active = well fitted inhibition curve with a large enough effect in the main read-out, with a control signal flat, not every such curve was filed as active; inconclusive = small, poorly fitted or top-dose-only effect, or a change in a side signal; also: % of control where 0% means no effect
Target sequence (P55210 24-198 limits assumed): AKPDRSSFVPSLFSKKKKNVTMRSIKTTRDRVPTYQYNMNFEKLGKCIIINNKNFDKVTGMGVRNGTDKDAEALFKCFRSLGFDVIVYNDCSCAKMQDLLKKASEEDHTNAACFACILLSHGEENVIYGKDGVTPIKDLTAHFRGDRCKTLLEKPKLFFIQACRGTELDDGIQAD
Target sequence (P55210 207-303 limits assumed): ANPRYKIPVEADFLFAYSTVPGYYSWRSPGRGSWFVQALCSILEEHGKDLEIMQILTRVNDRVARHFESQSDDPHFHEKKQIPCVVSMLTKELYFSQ
Tau fil binding – tau filament binding; recombinant tau filaments, thioflavin S fluorescence, 15 h; filaments grown with octadecylsulfate alongside compound; Potency, µM (series often up to 57.1 µM), inactives show top-dose activity change, negative = inhibition; hit rate 2% among 71,000;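 also: % is scaled to controls: 0 for no effect and ±100 for the full control effect; actives lower thioflavin S fluorescence by blocking filaments or displacing dye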
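Assay mix: 1 uM His-tagged tau, 30 uM sodium octadecylsulfate, thioflavine S dye in HEPES/NaCl/DTT buffer. Compound is added prior to the inducer. Fluorescence after 15 h at 37 C.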
Caspase-1 inhib – caspase-1 (human) inhibition, allosteric or competitive | P29466 | Caspase-1 enzyme, Ac-WEHD-AFC fluorogenic rate | Potency, µM (titrated, usually from 57.5 µM), for the others: at the top dose activity change, negative = inhibition, usual class: inhibitors | hit rate 0.03% among 75,000 | AID 900;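 also: plate controls were vehicle for no effect and no substrate for full effect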
Target sequence (P29466 120-297 limits assumed): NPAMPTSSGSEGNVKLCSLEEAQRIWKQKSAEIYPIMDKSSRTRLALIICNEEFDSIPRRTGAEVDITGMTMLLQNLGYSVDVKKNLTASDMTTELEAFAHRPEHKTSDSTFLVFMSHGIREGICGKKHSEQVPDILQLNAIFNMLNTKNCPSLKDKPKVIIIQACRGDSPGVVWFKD
Target sequence (P29466 317-404 limits assumed): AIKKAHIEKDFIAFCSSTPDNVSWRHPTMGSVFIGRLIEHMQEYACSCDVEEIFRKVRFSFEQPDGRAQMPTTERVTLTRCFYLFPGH
ERK AVP block – inhibitors of vasopressin-stimulated ERK signaling pathway; HEK293-V1b, vasopressin-stimulated pERK AlphaScreen; Potency, µM (highest dose often 57.5 µM), for inactives: at the highest dose activity, negative = inhibition, hits mostly inhibitors; hit rate 0.99% among 72,000; also: % is scaled to controls: 0 for no effect and ±100 for the full control effect; nearly all actives have a fitted effect of over 55% in size
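qHTS, compounds titrated on V1b-expressing HEK293 cells. Preincubation 30 min at 37C, vasopressin 25 nM for 5 min, lysis 10 min, bead incubation 5 hr at room temperature.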
ALOX15 inhib – blocks human 15-lipoxygenase activity; purified 15hLO-1, xylenol orange hydroperoxide absorbance; Potency, µM (doses to about 57.1 µM), for the others: at the top dose activity change, negative = inhibition, usual class: inhibitors; hit rate 1.4% among 74,000; AID 887; also: % is scaled to controls: 0 for no effect and ±100 for the full control effect; nearly all actives have a fitted effect of over 55% in size
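Compounds were preincubated 15 min at room temperature with 40 nM purified human enzyme (25 mM Hepes pH 7.5, 0.01% Triton X-100); 50 uM arachidonic acid reacted 6 min. Fe-xylenol orange detection, 30 min, absorbance ratio 573/405 nm.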
Numbers without * were called inactive; u = inconclusive; x = no result shown; [ ] = remark or other dose. A selection: hits, their analogues and other compounds. The true share with any hit is near 3.9%. Unless noted, calls follow the shape of the dose curve; as a rule, active = well fitted curve in the direction sought with a large enough effect; inconclusive = small, poorly fitted or top-dose-only effect, or another doubt; inactive = no such curve, though single readings can be large; an effect the other way counts as inactive or inconclusive. Potency is read from the fitted curve at half-maximal effect.

SMILES	Caspase-7 inhib	Tau fil binding	Caspase-1 inhib	ERK AVP block	ALOX15 inhib
N=c1c(C(=O)NCc2ccco2)cc2c(=O)n3ccccc3nc2n1CCc1ccccc1	u	0.63µM*	x	u	13µM*
Cc1ccc(O)c(-c2cc(C(F)(F)C(F)F)[nH]n2)c1	-1%	-30%	3%	-27%	u
CCCCCCCNS(=O)(=O)c1cccc2c(Cl)cccc12	-5%	40µM*	-2%	20%	-17%[25.6 µM]
CCOc1ccc(C(=O)Nc2ccc(N3CCN(C)CC3)cc2)cc1Br	1%	10µM*	-1%	-5%	u
Cc1cc(C)c(S(=O)(=O)Nc2ccccc2C(=O)O)cc1C	-1%	x	-5%	x	6%
N[C@@H](CSCc1ccccc1)C(=O)O	-1%[11.5 µM]	-3%[11.4 µM]	2%[11.5 µM]	6%[11.5 µM]	0%[11.4 µM]
Cc1ccc(-c2nc(C#N)c(NCc3cccc4c3OCO4)o2)cc1	0%	49%	-2%	u	u
S=C(NC1CCCCC1)N1CCC([C@H]2C=NC=N2)CC1	-1%[25.7 µM]	9%[25.6 µM]	-2%[25.7 µM]	9%[25.7 µM]	10%[25.6 µM]
COc1ccc(CNC(=O)c2cc3c(=O)n4ccccc4nc3n(Cc3ccco3)c2=N)cc1	u	229%	x	-9%	-27%
Clc1ccc(-c2ccc(-c3nn4c(-c5ccco5)nnc4s3)o2)cc1	-22%	25µM*	-4%	-23%	16µM*
CN1c2ccccc2C(C)(C)C12C=Cc1cc(O)ccc1O2 (configuration not stated)	-9%	25µM*	-4%	7%	u
CN(C)S(=O)(=O)N1CCN(CC(O)COc2ccc(C(=O)c3ccccc3)cc2)CC1 (configuration not stated)	-2%	44%	-1%	32µM*	-13%
CCCn1c(NC(=O)c2ccc(Cl)c(S(=O)(=O)N3CCCC3)c2)nc2ccccc21	-6%	34%	-4%	3.2µM*	14%
CCN1CCN(c2cc(C)c3cc(NC(=O)c4cnccn4)ccc3n2)CC1	-5%	10µM*	-2%	u	-11%
COc1cc(NS(C)(=O)=O)c(OC)cc1NC(=O)c1ccccc1	-2%	16µM*	-1%	-20%	2%
CCOC(=O)Cc1csc(-n2sc3ccccc3c2=O)n1	0%	-27%	-4%	13%	0.2µM*
NC(Cc1cc(I)c(Oc2cc(I)c(O)c(I)c2)c(I)c1)C(=O)O (configuration not stated)	-1%	x	2%	9%	13µM*
COC(=O)CCc1c(C)c(C(=O)c2ccco2)c2ccccn12	x	52%	x	45%	7.9µM*
c1nc(N2CCCC2)c2[nH]cnc2n1	0%	2%	1%	32µM*	3%
N#CCCn1c(=O)c(-c2ccc(Cl)cc2)nc2cnc(Nc3ccccc3)nc21	u	405%	x	-21%	6%
O=C(Nc1ccc(N2CCCC2)cc1)c1ccc(Br)o1	-3%	3.2µM*	-3%	-14%	u
COc1ccc(-c2cc(-c3ccc(OC)cc3)[nH]n2)cc1	-4%	89%	0%	3.2µM*	-3%
CCn1c(SCC(=O)Nc2nc3c(s2)CCCC3)nnc1-c1ccccc1	-2%	27%	0%	32µM*	-17%
C[C@@H](NC(=O)/C(C#N)=C/c1ccc(O)c(O)c1)c1ccccc1	-2%	-42%	-1%	u	u
Cc1ccc(/C=c2\sc3nc(-c4cccs4)nn3c2=O)o1	2%	8%	2%	-6%	13µM*
SMILES	Caspase-7 inhib	Tau fil binding	Caspase-1 inhib	ERK AVP block	ALOX15 inhib
O=C(O)c1ccccc1[N+](=O)[O-]	1%	-2%	-3%	9%	-2%
CCOC(=O)Cn1cc(C(=O)c2ccco2)c2ccccc21	1%	7%	-2%	1%	4%
N#Cc1cccc(-c2nccc(NCc3cccnc3)n2)c1	0%	-8%	-1%	16µM*	u
CCOc1ccc(NC(=O)c2ccco2)cc1	1%	-7%	1%	-21%	-1%
c1cncc(-c2cncnc2NC2CCNCC2)c1	-1%	-17%	2%	-19%	32µM*
c1ccc(-c2nn3c(-c4ccncc4)nnc3s2)nc1	-4%	13µM*	-4%	u	u
CCOC(=O)C1CCCN(C(=O)c2cc3nc(-c4cccc(OC)c4)cc(C(F)(F)F)n3n2)C1 (configuration not stated)	u	-26%	u	16µM*	-16%
COc1ccc(C(=O)N2CCC3(CCN(Cc4ccncc4)CC3)CC2)cc1	-1%	-4%	-4%	0%	12%
COc1ccc(N2CCC(CNC(=O)Nc3ccc(OC)cc3OC)C2)cc1 (configuration not stated)	-2%	20µM*	-3%	13%	u
CC(C)OC(=O)c1cc2c(OC[C@@H](O)CNC(C)(C)C)cccc2[nH]1	-2%	18%	1%	-20%	-3%[25.6 µM]
CCOc1ccc(C(=O)Nc2ccc(N3CCCC3)cc2)cc1	-1%	10µM*	-4%	-6%	u
CCCOc1ccc(N2C(=O)CC(N(O)c3ccccc3)C2=O)cc1 (configuration not stated)	1%	25µM*	-1%	-14%	-15%
Cc1nc2nc(-c3ccccc3)[nH]n2c(=O)c1Cc1ccccc1	0%	19%	-1%	-9%	-9%
Cc1ccc(-c2cc(-c3ccc(F)cc3)nc(N)c2C#N)o1	-2%	0%	-1%	4%	-1%
CCc1ccc(NS(=O)(=O)c2ccc3[nH]cc(C(=O)N4CCCCC4)c(=O)c3c2)cc1	0%	-20%	-1%	18%	4µM*
Cn1cccc1C(=O)N1CCC2(CCN(C(=O)Nc3cccc(F)c3)CC2)CC1	0%	8%	-2%	0%	-2%
COc1ccccc1CN1CCCC2(CCN(C(=O)c3cccc(F)c3)CC2)C1	-1%	1%	1%	-8%	2%
COc1ccc(C(=O)CSc2nn3c(=O)c(C(C)(C)C)nnc3s2)cc1	0%	2%	0%	36%	u
CCOCCOCC	-5%	7%	-1%	-9%	2%
COc1ccc(N2CCN(Cc3nc(N)nc(Nc4ccc(C)c(Cl)c4)n3)CC2)cc1	-4%	8%	-2%	u	-21%
CC(=O)C(Sc1nn(C)c(=S)s1)C(=O)Nc1ccccc1 (configuration not stated)	0%	9%	1%	6%	7.9µM*
CCOC(=O)c1cnn2c(C(F)(F)F)cc(-c3cn(C)nc3C)nc12	-29%	0%	u	-27%	-1%
CCCSc1nnc2c(n1)OC(c1cccn1C)N(C(C)=O)c1ccccc1-2 (configuration not stated)	1%	x	-1%	x	-4%
CC(=O)N(CCCN(C)C)CCC(C)CCC=C(C)C (configuration not stated)	0%	-25%	-3%	18%	-29%
O=C(c1oc2ccccc2c1CSCc1ccccc1)N1CCN(c2ncccn2)CC1	-7%	24%	-8%	5µM*	u
CCCCNC(=O)c1ccc2nc(-c3ccco3)c(-c3ccco3)nc2c1	u	u	x	-29%	5µM*
